Reference: PubChem BioAssay AID1159580 (chemical genetic matrix, 2015)
Out of some 5,500 compounds screened, about 2,000 (36%) were called active. Inconclusive results (about 18%) are left out. Cut-off read from the data, not from the text of the source: active = normalized growth mostly below about 0.91 (no sharp cut-off); inconclusive = no clear call, values can overlap the other calls; inactive = mostly above about 0.92. This is one part of the list.

Test: chemical genetic growth profiling, strain panel (AID 1159580);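 note: tested at 20 µM; growth read once vehicle control cultures reached saturation at 30 °C; 1 = growth at the plate median or of vehicle wells; lower values mean less growth of the strain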
Conditions: S. cerevisiae deletion strains, growth OD
[1] = locus YAR019C, strain CDC15, active compounds read low
[2] = locus YBL105C, strain PKC1, active compounds read low
[3] = locus YBR135W, strain CKS1, active compounds read low
[4] = locus YBR136W, strain MEC1, active compounds read low
[5] = locus YBR160W, strain CDC28, active compounds read low
[6] = locus YDL017W, strain CDC7, active compounds read low
[7] = locus YDL028C, strain MPS1, active compounds read low
[8] = locus YDL101C, strain DUN1, active compounds read low
[9] = locus YDL108W, strain KIN28, active compounds read low
[10] = locus YDL132W, strain cdc53, active compounds read low
[11] = locus YDL214C, strain PRR2, active compounds read low
[12] = locus YDR052C, strain DBF4, active compounds read low
[13] = locus YDR054C, strain cdc34, active compounds read low
[14] = locus YDR226W, strain ADK1, active compounds read low
[15] = locus YDR477W, strain SNF1, active compounds read low
[16] = locus YER123W, strain YCK3, active compounds read low
[17] = locus YER133W, strain GLC7, active compounds read low
[18] = locus YFL009W, strain cdc4, active compounds read low
[19] = locus YFL029C, strain CAK1, active compounds read low
[20] = locus YFR003C, strain YPI1, active compounds read low
[21] = locus YFR019W, strain FAB1, active compounds read low
[22] = locus YFR028C, strain CDC14, active compounds read low
[23] = locus YGR040W, strain KSS1, active compounds read low
[24] = locus YGR052W, strain FMP48, active compounds read low
[25] = locus YGR092W, strain DBF2, active compounds read low
[26] = locus YHR030C, strain SLT2, active compounds read low
[27] = locus YHR079C, strain IRE1, active compounds read low
[28] = locus YHR082C, strain KSP1, active compounds read low
[29] = locus YHR205W, strain SCH9, active compounds read low
[30] = locus YIL147C, strain SLN1, active compounds read low
[31] = locus YJL095W, strain BCK1, active compounds read low
[32] = locus YJL128C, strain PBS2, active compounds read low
[33] = locus YJL157C, strain FAR1, active compounds read low
[34] = locus YJR016C, strain ILV3, active compounds read low
[35] = locus YJR066W, strain TOR1 (second series), active compounds read low
[36] = locus YJR066W, strain TOR1, active compounds read low
[37] = locus YKL048C, strain ELM1, active compounds read low
[38] = locus YKL067W, strain YNK1, active compounds read low
[39] = locus YKL101W, strain HSL1, active compounds read low
[40] = locus YKL193C, strain SDS22, active compounds read low
[41] = locus YKL203C, strain TOR2, active compounds read low
[42] = locus YLR113W, strain HOG1, active compounds read low
[43] = locus YLR133W, strain CKI1, active compounds read low
[44] = locus YLR403W, strain SFP1, active compounds read low
[45] = locus YML070W, strain DAK1, active compounds read low
[46] = locus YMR001C, strain CDC5, active compounds read low
[47] = locus YMR205C, strain PFK2 (second series), active compounds read low
[48] = locus YMR277W, strain FCP1, active compounds read low
[49] = locus YNL006W, strain LST8, active compounds read low
[50] = locus YNL020C, strain ARK1, active compounds read low
[51] = locus YNL161W, strain CBK1, active compounds read low
[52] = locus YNL183C, strain NPR1, active compounds read low
[53] = locus YNL207W, strain RIO2, active compounds read low
[54] = locus YNL222W, strain SSU72, active compounds read low
[55] = locus YNL307C, strain MCK1 (second series), active compounds read low
[56] = locus YOL078W, strain AVO1, active compounds read low
[57] = locus YOL136C, strain PFK27, active compounds read low
[58] = locus YOR061W, strain CKA2, active compounds read low
[59] = locus YOR119C, strain RIO1, active compounds read low
[60] = locus YOR231W, strain MKK1, active compounds read low
[61] = locus YOR329C, strain SCD5, active compounds read low
[62] = locus YPL031C, strain PHO85, active compounds read low
[63] = locus YPL153C, strain RAD53, active compounds read low
[64] = locus YPL204W, strain HRR25, active compounds read low
[65] = locus YPL209C, strain IPL1, active compounds read low
[66] = locus YPL256C, strain CLN2, active compounds read low
[67] = locus YPR025C, strain CCL1, active compounds read low
[68] = locus YPR106W, strain ISR1, active compounds read low
[69] = locus YPR111W, strain DBF20, active compounds read low
[70] = strain NNK1, active compounds read low
[71] = strain TSCII, active compounds read low

Measured: normalized growth

COC(=O)c1sccc1S(=O)(=O)Nc1cc(C(F)(F)F)cc(C(F)(F)F)c1
inactive: [1] 0.973 | [2] 0.967 | [3] 0.974 | [4] 0.974 | [5] 0.962 | [6] 0.973 | [7] 0.979 | [8] 0.957 | [9] 0.97 | [10] 0.967 | [11] 0.962 | [12] 0.969 | [13] 0.98 | [14] 0.971 | [15] 0.985 | [16] 0.936 | [17] 0.981 | [18] 0.965 | [19] 0.965 | [20] 0.974 | [21] 0.955 | [22] 0.962 | [23] 0.971 | [24] 1.03 | [25] 0.977 | [26] 1.07 | [27] 1.02 | [28] 1.06 | [29] 0.947 | [30] 0.978 | [31] 1.01 | [32] 0.9 | [33] 0.963 | [34] 0.97 | [35] 0.942 | [36] 1.07 | [37] 0.95 | [38] 0.956 | [39] 0.958 | [40] 0.969 | [41] 1.04 | [42] 0.902 | [43] 0.962 | [44] 0.966 | [45] 0.935 | [46] 0.972 | [47] 0.946 | [48] 0.971 | [49] 0.985 | [50] 0.956 | [51] 0.967 | [52] 0.997 | [53] 0.97 | [54] 0.961 | [55] 0.943 | [56] 0.971 | [57] 0.938 | [58] 0.955 | [59] 1.05 | [60] 0.934 | [61] 0.972 | [62] 0.987 | [63] 0.973 | [64] 0.97 | [65] 0.965 | [66] 0.967 | [67] 0.969 | [68] 0.955 | [69] 0.938 | [70] 0.974 | [71] 0.972

O=S(=O)(Nc1cc(C(F)(F)F)cc(C(F)(F)F)c1)c1ccc(Cl)s1
inactive: [1] 0.927 | [2] 0.921 | [3] 0.93 | [4] 0.922 | [5] 0.923 | [6] 0.925 | [7] 0.928 | [8] 0.942 | [9] 0.939 | [10] 0.925 | [11] 0.818 | [13] 0.926 | [14] 0.914 | [15] 0.808 | [16] 0.622 | [17] 0.83 | [18] 0.92 | [19] 0.928 | [20] 0.927 | [22] 0.927 | [23] 0.835 | [24] 0.619 | [29] 0.808 | [30] 0.927 | [31] 0.605 | [32] 0.906 | [33] 0.802 | [34] 0.921 | [35] 0.856 | [36] 0.668 | [38] 0.841 | [40] 0.933 | [41] 0.786 | [43] 0.772 | [44] 0.837 | [45] 0.718 | [46] 0.93 | [47] 0.852 | [48] 0.931 | [49] 0.941 | [50] 0.726 | [51] 0.927 | [52] 0.568 | [53] 0.914 | [54] 0.934 | [55] 0.645 | [56] 0.923 | [58] 0.836 | [59] 0.838 | [61] 0.927 | [62] 0.706 | [65] 0.927 | [67] 0.929 | [68] 0.934 | [69] 0.923 | [70] 0.919 | [71] 0.917
active: [12] 0.891 | [21] 0.772 | [25] 0.369 | [26] 0.246 | [27] 0.51 | [28] 0.48 | [37] 0.701 | [39] 0.685 | [42] 0.55 | [57] 0.67 | [60] 0.558 | [63] 0.617 | [64] 0.628 | [66] 0.475
